Our source for the growth inhibition values is PubChem BioAssay (NCI).

A short description of test [1]: NCI Yeast Anticancer Drug Screen. Data for the rad50 strain (AID 155).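 Further: 0% = growth of vehicle-only cultures of the same strain.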 The note with it: S. cerevisiae rad50 strain growth inhibition; at 50.0 µM; stronger effect = higher value. The essentials:
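Genetically altered yeast (DNA repair pathway); compound treatment; growth inhibition vs vehicle ctrl.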

A short description of test [2]: NCI Yeast Anticancer Drug Screen. Data for the mec2-1 strain (AID 157). The note with it: S. cerevisiae mec2-1 strain, at 50.0 µM, stronger effect = higher value. The essentials: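 Yeast mec2-1 mutant treated with compound. Readout: growth inhibition vs vehicle controls.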
Test [3] in a line: NCI Yeast Anticancer Drug Screen. Data for the sgs1 mgt1 strain (AID 161).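 Further: 0% = growth of cultures given vehicle only.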 The note with it: S. cerevisiae sgs1 mgt1 strain, at 50.0 µM, stronger effect = higher value. The essentials: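 Genetically altered yeast, compound exposure, growth inhibition relative to vehicle.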
The nature of test [4]: NCI Yeast Anticancer Drug Screen. Data for the cln2 rad14 strain (AID 165).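 Further: 0% = growth equal to vehicle treated cultures.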 The note with it: S. cerevisiae cln2 rad14 strain, at 50.0 µM, stronger effect = higher value. The essentials: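 cln2 rad14 yeast strain; compound exposure; growth inhibition read vs vehicle controls.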
Test [5] can be described thus: NCI Yeast Anticancer Drug Screen. Data for the bub3 strain (AID 167). Conditions: S. cerevisiae bub3 mutant strain, at 50.0 µM, stronger effect = higher value. The essentials:
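Yeast carrying a defined mutation is treated with each compound, and growth is compared with that of vehicle-exposed cells to give inhibition.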

Test [6] can be described thus: NCI Yeast Anticancer Drug Screen. Data for the mlh1 rad18 strain (AID 175). The note with it: S. cerevisiae mlh1 rad18 strain growth inhibition; at 50.0 µM; stronger effect = higher value. The essentials:
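Yeast w/ defined DNA-repair lesions; compound exposure; growth vs vehicle controls → % inhibition.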

The panel holds about 79,000 compounds, 15% with a hit somewhere; the sample as a whole holds those more often. Values without a mark were called inactive. Calls of active or inactive are those of the source. No stated cut-off is given here; in the data, active means growth inhibition above about 70%; inactive means the rest.

Turning to `O=C(O)c1ccc(CC2CCCC2)cc1`, the growth inhibition was 30.8% in test [1]; 25.9% in test [2]; 21.4% in test [3]; -8.2% in test [4]; -2.35% in test [5]; 8.85% in test [6].

In the case of `CN(C)/C=C(/N=C(C#N)C#N)C1OCCO1`, the growth inhibition in test [1] was 4.1%; in test [2], 8.55%; in test [3], -2.55%; in test [4], -27.1%; in test [5] it was 3.8%; in test [6], -1.7%.

`CC(c1ccc2ccc3cccc4ccc1c2c34)C(C(=O)O)C(=O)O` (stereo unspecified): the growth inhibition in test [1] was -0.85%; in test [2], -15.8%; in test [3], 8.6%; in test [4], -7.15%; in test [5], 0.75%; in test [6], 5.7%.

With `C/C(=N/NC(N)=O)C(=O)O`, the growth inhibition is -0.15% in test [1]; 10.7% in test [2]; 2.5% in test [3]; -48.4% in test [4]; -2.95% in test [5]; 13.7% in test [6].

In the case of `Cc1cc(=O)n(-c2ccccc2)c(=O)n1-c1nc2ccccc2[nH]1`, the growth inhibition in test [1] is 19%; in test [2], -8.4%; in test [3] it was 14.7%; in test [4] it was 3.65%; in test [5] it was -4.35%; in test [6], 32%.

Regarding `O=C(Nc1ccccc1)Oc1ccc(Cl)cc1Cc1ccccc1`, the growth inhibition in test [1] was 99.7% (active); in test [2] it was 99.8% (active); in test [3], 99.8% (active); in test [4], 99.8% (active); in test [5] it was 99.8% (active); in test [6] it was 99.8% (active).

On to `N#CC1C=Cc2ccccc2N1C(=O)Oc1ccccc1` (stereo unspecified), for which the growth inhibition in test [1] is 1.5%; in test [2], 14.3%; in test [3], 10.6%; in test [4] it was 18.6%; in test [5], -7.8%; in test [6] it was 16.6%.

As to `CCCCNc1c(C(=O)N2CCCCC2)cnc2c1cnn2CC`, the growth inhibition in test [1] is -3.15%; in test [2] it was 1.8%; in test [3] it was 26.2%; in test [4] it was -13.9%; in test [5], 46.8%; in test [6], 1.05%.

Take `COc1ccc2c(c1)c(=O)c1c(NCCCN(C)C)ccc3ncn2c31`: the growth inhibition was 34.6% in test [1]; -5.35% in test [2]; 15.8% in test [3]; -1.7% in test [4]; -9.6% in test [5]; 9.3% in test [6].

For the compound `COc1ccc(/C=N/NC(=O)c2ccc(N)cc2)c(OC)c1`, the growth inhibition in test [1] is 5.7%; in test [2], 9.4%; in test [3], 10%; in test [4], -0.9%; in test [5] it was 14.2%; in test [6], 13%.

Turning to `CCNC(=O)C(C(=O)OC)c1ccccc1` (stereo unspecified), the growth inhibition in test [1] is 3.7%; in test [2] it was -1.5%; in test [3], 5.3%; in test [4] it was -3.45%; in test [5] it was 30.8%; in test [6], 1.2%.

On to `C/C(=N\NC(=S)N1CCN(c2ccccn2)CC1)c1cccc2cccnc12`, for which the growth inhibition in test [1] is 13.4%; in test [2], -21.1%; in test [3], -18.9%; in test [4], 2.4%; in test [5], 1.4%; in test [6], -0.25%.

Turning to `CCCCCCCCCCCCCCCc1ccc([N+](=O)[O-])c(O)c1`, the growth inhibition is -2.25% in test [1]; 33.5% in test [2]; 7.1% in test [3]; -8.75% in test [4]; 51.7% in test [5]; 35.9% in test [6].

`CCN=NNc1ccc(C#N)cc1`: the growth inhibition in test [1] is 6.4%; in test [2], 2.15%; in test [3], -0.25%; in test [4], 6.1%; in test [5], 16.9%; in test [6], 0.55%.

On to `CCOC(=O)C(NCc1cccc(C(F)(F)F)c1)(NC(=O)c1ccccc1)C(F)(F)F` (stereo unspecified), for which the growth inhibition in test [1] was 12.2%; in test [2], -0.95%; in test [3], -1.95%; in test [4], 17.9%; in test [5], 8.4%; in test [6], 25%.

On to `Oc1[nH]c2ccccc2c1N=Nc1nc(-c2ccccc2)cs1`, for which the growth inhibition in test [1] is -40.6%; in test [2], -52%; in test [3], -46%; in test [4], -0.9%; in test [5], -30.4%; in test [6] it was -18.8%.

As to `CCOC(Nc1ccccc1[N+](=O)[O-])C(=O)c1ccccc1` (stereo unspecified), the growth inhibition in test [1] was 21.4%; in test [2], 8.05%; in test [3] it was 1.35%; in test [4], 28.7%; in test [5] it was 24.4%; in test [6] it was 12.7%.

For the compound `Cc1nc2ccccc2c(=O)n1NC(=O)c1ccccc1O`, the growth inhibition is -7.45% in test [1]; -53.6% in test [2]; -7.6% in test [3]; 11.5% in test [4]; -4.1% in test [5]; 17.1% in test [6].

Regarding `O=C1Nc2ccccc2C12CCNC2Cc1ccccc1` (stereo unspecified), the growth inhibition was -17.2% in test [1]; -12.2% in test [2]; -11.8% in test [3]; 19.8% in test [4]; -8.55% in test [5]; -21.4% in test [6].

Turning to `CC(SCc1ccccc1)C(NC(=O)c1ccccc1)C(=O)O` (stereo unspecified), the growth inhibition is 4.95% in test [1]; 9.9% in test [2]; -8.3% in test [3]; -0.3% in test [4]; 10.1% in test [5]; 7.55% in test [6].

For the compound `Cc1nccc2cccc(CNC(C)C)c12`, the growth inhibition in test [1] was 3.7%; in test [2] it was 2.7%; in test [3] it was 4.1%; in test [4], 7%; in test [5] it was -11.2%; in test [6], -4.25%.
